Results filed as inconclusive are left out. Activity calls are given as the source filed them. The calls were made as follows: active = hit-call score of the fitted dose curve at least 0.9, where 1 is the maximum; inconclusive = response in the unintended direction; inactive = score below 0.9.
Each molecule was assayed against Estrogen-related receptor gamma (Homo sapiens) (UniProt P62508) (assay: ATG_ERRg_TRANS: Attagene TRANS-FACTORIAL HepG2 Assay for human Estrogen-Related Receptor gamma (ERRg) (AID 2282977;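 also: hits increase reporter signal over DMSO so potencies reflect activators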)). Settings: HepG2 Attagene TRANS reporter, ERRg transactivation.
Sequence of Estrogen-related receptor gamma (Homo sapiens) (P62508 whole entry, looked up): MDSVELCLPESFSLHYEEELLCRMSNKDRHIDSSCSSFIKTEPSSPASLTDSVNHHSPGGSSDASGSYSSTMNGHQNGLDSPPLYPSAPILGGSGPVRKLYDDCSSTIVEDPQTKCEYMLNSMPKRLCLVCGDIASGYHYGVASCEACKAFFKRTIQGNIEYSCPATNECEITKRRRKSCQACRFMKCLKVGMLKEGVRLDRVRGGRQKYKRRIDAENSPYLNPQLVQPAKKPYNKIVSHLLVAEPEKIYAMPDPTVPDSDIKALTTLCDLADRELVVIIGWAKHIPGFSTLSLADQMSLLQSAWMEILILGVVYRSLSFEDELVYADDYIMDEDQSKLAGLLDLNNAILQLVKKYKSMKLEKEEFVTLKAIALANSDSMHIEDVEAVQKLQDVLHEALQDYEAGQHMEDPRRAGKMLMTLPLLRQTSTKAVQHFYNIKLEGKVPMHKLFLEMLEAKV
Description: ATG_TRANS is a cell-based, multiplexed-readout assay that uses HepG2, a human liver cell line, with measurements taken at 24 hours after chemical dosing in a 24-well plate.ATG_ERRg_TRANS is one of 30 assay component(s) measured or calculated from the ATG_TRANS assay. It is designed to make measurements of mRNA induction, a form of inducible reporter, as detected with fluorescence intensity signals by Reverse transcription polymerase chain reaction (RT-PCR) and Capillary electrophoresis technology.Data from the assay component ATG_ERRg_TRANS was analyzed into 1 assay endpoint. This assay endpoint, ATG_ERRg_TRANS, was analyzed in the positive analysis fitting direction relative to DMSO as the negative control and baseline of activity. Using a type of inducible reporter, measures of mRNA for gain-of-signal activity can be used to understand the reporter gene at the transcription factor-level as they relate to the gene ESRRG. Furthermore, this assay endpoint can be referred to as a primary readout, because this assay has produced multiple assay endpoints where this one serves a reporter gene function. To generalize the intended target to other relatable targets, this assay endpoint is annotated to the nuclear receptor intended target family, where the subfamily is steroidal.
Human liver HepG2 cells are transiently transfected with multiple reporter transcription units (MRTUs) in 6-well plates using FuGene 6 reagent (Roche; 3 ml FuGene/1 mg DNA). The MRTU constructs are regulated by a cis-regulating element (promoter). […] A major difference between the CIS and TRANS system is that in CIS activities of endogenous TFs are measured, whereas the TRANS assay evaluates changes in activities of exogenous, chimeric NR-Gal4 proteins. […] At the end of 24 hour incubation, total RNA was isolated using TriZol reagent (Invitrogen). The isolated RNA is then reverse-transcribed using oligo(dT) primer and Mo-MLV reverse transcriptase (Invitrogen) with DNAse I (Ambion) treatment for 30 min. The one-tenth of the produced cDNA was amplified by PCR using Taq DNA polymerase (Invitrogen) and two reporter sequence-specific primers. The PCR products were fluorescently labeled by primer extension with 6-arboxyfluorescein (6-FAM) 5'-labeled reporter sequence-specific primer (2 min at 95 C, 20 s at 68 C and 10 min at 72 C) and these products were digested with 5U of HpaI (New England Biolabs) for 2h at 37 C. The fragments were purified using Qiaquick PCR columns (Qiagen), analyzed on an ABI 3130xL genetic analyzer (Applied Biosystems) with peak positions identified by using a set of X-rhodamine (ROX)-labeled MapMarker1000 molecular weight standards (BioVentures). The raw capillary electrophoresis data was processed using Attagraph software (Attagene).
In the case of CC(C)(C)C(=O)C=Cc1ccc(Cl)cc1, the outcome is reported as “inactive”.
c1cc(N(CC2CO2)CC2CO2)ccc1OCC1CO1 (stereo not given) was tested, and the outcome was “inactive”.
For N=c1ccn2c(n1)O[C@H]1[C@H](O)[C@@H](CO)O[C@H]12, the outcome was “inactive”.
In the case of COc1cc(NC(=O)CC(C)=O)c(OC)cc1Cl, the outcome is reported as “inactive”.
In the case of CCN(CCO)c1cccc(C)c1, the outcome is reported as “inactive”.
In the case of Cn1c([N+](=O)[O-])cnc1COC(N)=O, the outcome is reported as “inactive”.
For Nc1ccc(Oc2ccc(N)c(N)c2)cc1, the outcome was “inactive”.
With O=C1CCCCCN1SSN1CCCCCC1=O the outcome was “inactive”.
For COC(=O)c1sccc1S(N)(=O)=O, the outcome was “inactive”.
In the case of O=C1CCCC1, the outcome is reported as “inactive”.
With Cc1ccccc1C the outcome was “inactive”.
For C=CCOc1c(Br)cc(Br)cc1Br, the outcome was “inactive”.
In the case of O=S(=O)(Oc1ccc(Cl)cc1Cl)c1ccccc1, the outcome is reported as “inactive”.
For CC1(C)[C@H]2CC[C@]1(C)C(=O)C2, the outcome was “inactive”.
In the case of C[C@]12C=CC(=O)C=C1CC[C@@H]1[C@@H]2[C@@H](O)C[C@@]2(C)[C@H]1CC[C@]2(O)C(=O)CO, the outcome is reported as “inactive”.
In the case of Nc1ncn([C@@H]2O[C@H](CO)[C@@H](O)[C@H]2O)c(=O)n1, the outcome is reported as “inactive”.
c1ccc2c(c1)ccc1ncccc12 was tested, and the outcome was “inactive”.
With C=CC(=O)OCCC(=O)O the outcome was “inactive”.
For C#CC1(O)CC[C@H]2[C@@H]3CCC4=CCCC[C@@H]4[C@H]3CC[C@@]21C (stereo not given in full), the outcome was “inactive”.
For O=Cc1ccc(CO)o1, the outcome was “inactive”.
For O=S1(=O)OC(c2ccc(O)cc2)(c2ccc(O)cc2)c2ccccc21, the outcome was “inactive”.
For CC(=O)OC1C2(C)CCC(C2)C1(C)C (stereo not given), the outcome was “inactive”.
With C=CC(C)(C)C the outcome was “inactive”.
For OC1CCCC1, the outcome was “inactive”.
CNC(=S)NN was tested, and the outcome was “inactive”.
In the case of CC(C)(C)c1ccc(N)cc1, the outcome is reported as “inactive”.
With C=C(C)C(=O)OCCOc1ccccc1 the outcome was “inactive”.
For O=c1cc[nH]c(=S)[nH]1, the outcome was “inactive”.
For CCCCC(CC)COC(=O)c1ccccc1O (stereo not given), the outcome was “inactive”.
In the case of Cc1cc(C)c(C)c(C)c1, the outcome is reported as “inactive”.
With CCCCCCCCCCCCCCCC[N+](C)(C)CC the AC50 was 9.59 µM (active).
CC1=Nc2ccc3ccccc3c2C1(C)C was tested, and the outcome was “inactive”.
With CCCCCCCCc1ccc(Nc2ccc(CCCCCCCC)cc2)cc1 the outcome was “inactive”.
For CC1(C)S[C@@H]2[C@H](NC(=O)COc3ccccc3)C(=O)N2[C@H]1C(=O)O, the outcome was “inactive”.
For S=C(NC1CCCCC1)NC1CCCCC1, the outcome was “inactive”.
For CC(CC=O)CCCC(C)(C)O (stereo not given), the outcome was “inactive”.
With O=C(O)CCCC[C@@H]1SC[C@@H]2NC(=O)N[C@@H]21 the outcome was “inactive”.
In the case of COC=O, the outcome is reported as “inactive”.
In the case of O=C(O)CCCCCCCCCC(=O)O, the outcome is reported as “inactive”.
CCCCCCCCCCc1ccccc1 was tested, and the outcome was “inactive”.

Source: PubChem BioAssay (EPA / NIEHS)
